Each structure is given as a SMILES string. Records with an inconclusive call do not appear. Where a call stands in place of a potency, no number is given. Activity calls are given as the source filed them. Calls follow the shape of the dose curve; as a rule, active = well fitted inhibition curve with a large enough effect in the signal ratio in the repeat runs (not every such curve was filed as active); inconclusive = weak or mixed curves, or effect the other way; inactive = no such curve, though single readings can be large or run the other way; the % refers to the signal ratio.
Potency is read from the fitted curve at half-maximal effect.

Sequence of Estrogen receptor beta (Homo sapiens) (Q92731 whole entry, looked up): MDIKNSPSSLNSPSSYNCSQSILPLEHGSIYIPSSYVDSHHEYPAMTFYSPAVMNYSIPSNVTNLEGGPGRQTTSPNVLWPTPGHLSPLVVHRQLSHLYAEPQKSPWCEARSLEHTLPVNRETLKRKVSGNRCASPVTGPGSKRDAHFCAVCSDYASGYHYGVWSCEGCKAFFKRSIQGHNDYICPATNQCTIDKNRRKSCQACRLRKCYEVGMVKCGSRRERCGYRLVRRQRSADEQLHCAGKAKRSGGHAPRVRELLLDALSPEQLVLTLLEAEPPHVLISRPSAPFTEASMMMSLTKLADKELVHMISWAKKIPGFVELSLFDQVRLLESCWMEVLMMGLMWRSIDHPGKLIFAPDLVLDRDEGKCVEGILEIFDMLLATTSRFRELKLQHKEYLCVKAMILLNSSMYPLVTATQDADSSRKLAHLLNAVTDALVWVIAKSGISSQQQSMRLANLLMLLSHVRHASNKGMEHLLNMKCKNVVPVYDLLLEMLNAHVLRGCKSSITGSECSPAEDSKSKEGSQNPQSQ

This test concerns the target Estrogen receptor beta (Homo sapiens) (UniProt Q92731). The test can be described thus: qHTS assay to identify small molecule antagonists of the estrogen receptor beta (ER-beta) signaling pathway (AID 1259378). Particulars: ER-beta-UAS-bla HEK293T, beta-lactamase FRET ratio, 16 h; series mostly up to 92.4 µM. From the text:
National Center for Advancing Translational Sciences [NCATS]
NIH Chemical Genomics Center [NCGC]
U.S. Environmental Protection Agency [EPA]
National Institutes of Environmental Health Sciences [NIEHS]
National Toxicology Program [NTP]
U.S. Food and Drug Administration [FDA]
Estrogen receptor (ER), a nuclear hormone receptor, plays an important role in development, metabolic homeostasis and reproduction. Two subtypes of ER, ER-alpha and ER-beta, have similar expression patterns with some uniqueness in both types. Endocrine disrupting chemicals (EDCs) and their interactions with steroid hormone receptors like ER causes disruption of normal endocrine function. To identify the compounds that inhibit ER signaling, an ER-beta-UAS-bla GripTite cell line (Life Technologies, Madison, WI, USA) containing a beta-lactamase reporter gene under the control of an UAS response element was used to screen Tox21 10K compound library.
Tox21 Assay Protocol Summary:
ER-beta-UAS-bla HEK293T cells were dispensed at 2,000 cells/4 uL of assay medium containing 2% charcoal stripped FBS per well into black wall/clear-bottom 1536-well plates using a Multidrop Combi (ThermoFisher Scientific, Waltham, MA) dispenser. After the assay plates were incubated at a 37C and 5% CO2 for 6 hr, 23 nL of compounds dissolved in DMSO, positive controls or DMSO only was transferred to the assay plate by a Pintool station (Kalypsys, San Diego, CA), followed by addition of 1 uL (1nM as final concentration) of 17-beta-estradiol (E2) in assay medium using a BioRAPTR FRD (Flying Reagent Dispenser, Aurora Discovery, San Diego, CA). The plates were incubated at 37C and 5% CO2 for 16 hr. Then 1 uL of LiveBLAzerTM B/G FRET substrate was added using a Flying Reagent Dispenser, the plates were incubated at room temperature for 2 hours, and fluorescence intensity was measured by an Envision plate reader (PerkinElmer, Shelton, CT).
On the technique in general: qHTS replaces the single test concentration by a dilution series.
On to `CN1C(=O)c2ccccc2C1=O`, for which the Potency result was “inactive”. As to `O=C(O)C[C@H](NC(=O)OCc1ccccc1)C(=O)O`, the Potency entry was “inactive”. The result for `C1COC1` reads “inactive”; that for `CCC=CC#N`, “inactive”; that for `CCC(=O)C1CC(C(C)C)CC=C1C` (stereo not given), “inactive”. Then `Clc1ccc(Nc2nnc(Cc3ccncc3)c3ccccc23)cc1`, with 13.3 µM (active); and `C=C1c2cccc(O)c2C(O)=C2C(=O)[C@]3(O)C(O)=C(C(N)=O)C(=O)[C@@H](N(C)C)[C@@H]3[C@@H](O)[C@H]12`, with “inactive”; and `CC1=C(CC=O)C(C)(C)CCC1`, with “inactive”. The result for `CC(=O)Nc1cc(S(=O)(=O)O)cc2cc(S(=O)(=O)O)c(N=Nc3ccccc3)c(O)c12` reads “inactive”. Regarding `CCC1CO1` (stereo not given), the Potency entry is “inactive”.

As for `Brc1cc(Br)c(Oc2cc(Br)c(Br)cc2Br)cc1Br`, the Potency entry is “inactive”.

For the compound `Cc1cc2c(OCC(CNC(C)(C)C)OC(=O)c3ccccc3)cccc2[nH]1` (stereo not given), the Potency entry was “inactive”.

With `CC1=C(Br)C(=O)C(Br)=C/C1=C(/c1ccccc1S(=O)(=O)O)c1cc(Br)c(O)c(Br)c1C`, the Potency entry was “inactive”. Then `C=CC(C)(CCC=C(C)C)OC(=O)CC(C)C` (stereo not given), with “inactive”; and `CCCCCCCCCI`, with “inactive”; and `CCOC(=O)c1ccc(C#Cc2ccc3c(c2)C(C)(C)CCS3)nc1`, with “inactive”. Then `CCC(OCCCOC)OC(C)=O` (stereo not given), with “inactive”; and `CCCC(=O)C(=O)O`, with “inactive”. `C[C@@H]1CN(CCCn2c3ccccc3c3ccccc32)C[C@H](C)N1`: the Potency was 13.3 µM (active). Then `CCC1NC(=O)c2cc(S(N)(=O)=O)c(Cl)cc2N1` (stereo not given), with “inactive”; and `CC(=O)OCC(=O)NCCCOc1cccc(CN2CCCCC2)c1`, with “inactive”. The result for `Cc1ccc(CO)cc1` reads “inactive”.

Consider `O=Cc1c2ccccc2c(Cl)c2ccccc12`, for which the Potency entry was “inactive”. Then `CC(=O)OCC[N+](C)(C)C`, with “inactive”. Then `O=C1c2ccccc2C(=O)C1(O)O`, with “inactive”; and `O=C1Cc2cc(Cl)ccc2N1`, with “inactive”; and `CC(C)(C)C(=O)C(=O)O`, with “inactive”. Consider `Clc1cc(Cl)nc(Cl)n1`, for which the Potency entry was “inactive”. `CCn1cc(C(=O)O)c(=O)c2cc(F)c(N3CCNCC3)cc21`: the Potency entry was “inactive”. Consider `Nc1cccc2c1CN(C1CCC(=O)NC1=O)C2=O` (stereo not given), for which the Potency result is “inactive”. The result for `Cc1cc(O)ccc1O` reads 55.1 µM (active); that for `C[C@@H](CN(C)C)CN1c2ccccc2Sc2ccccc21`, 23.7 µM (active); that for `O=c1[nH]ncc2ccccc12`, “inactive”.

Regarding `COC(=O)C1=C(C)NC(C)=C(C(=O)O[C@@H]2CCCN(Cc3ccccc3)C2)[C@@H]1c1cccc([N+](=O)[O-])c1`, the Potency was 26.6 µM (active).

Consider `OC1(c2ccccc2)CCNCC1`, for which the Potency result was “inactive”. For `CN1C(C(=O)Nc2ccccn2)=C(O)c2sccc2S1(=O)=O`, the Potency entry is “inactive”. Then `COc1ccccc1N1CCN(CC(O)COc2cccc3ccccc23)CC1` (stereo not given), with 23.7 µM (active); and `CCC1(CO)COCOC1`, with “inactive”; and `C[C@@H](O)[C@H]1C(=O)N2C(C(=O)O)=C([C@H]3CCCO3)S[C@H]12`, with “inactive”.

Take `Cc1ccccc1S`: the Potency result is “inactive”.

The record behind these values is PubChem BioAssay (Tox21).
